Assay outcomes from PubChem.
Compounds with a hit are over-represented: about 0.65% of the library has one in this group of screens.
SARS PLP yeast: blocks SARS-CoV papain-like protease in a yeast assay; hit rate 0.19% among 330,000; S. cerevisiae expressing SARS-CoV PLpro, growth rescue; Potency, µM (titrated, usually from 32.9 µM), actives largely listed as activators; further: nearly all actives have a fitted effect of over 55% in size
AMA1 RON2 block: inhibitors of Plasmodium falciparum AMA1-RON2 interaction. AlphaScreen AMA1-biotinylated RON2 peptide binding. Potency, µM (top dose mostly 58.2 µM), most hits filed as inhibitors. hit rate 0.2% among 360,000; active means well fitted inhibition curve with a large enough effect; inconclusive means small, poorly fitted or top-dose-only effect; inactive means no such curve, though single readings can be large or run the other way; further: nearly all actives have a fitted effect of over 45% in size
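AMA1 (3D7) with his tag at 25 nM final met compounds first, then biotinylated RON2 peptide at 25 nM; detection used donor plus acceptor beads, 10 µg/mL apiece, read by AlphaScreen after 30 min at room temperature.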
NS1 inh: influenza NS1 inhibition; AID 2326; hit rate 0.4% among 270,000; Potency, µM (top dose mostly 46.1 µM); further: actives are rising curves; nearly all actives have a fitted effect of over 50% in size
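Recovery from NS1-induced slow growth read by OD600 in budding yeast switched to galactose assay medium (pH 6.0, -URA) at 1:100 dilution. Compound 23 nl per well; the matching strain lacking NS1 serves as control.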
NS1 inh valid: validation of influenza NS1 protein function inhibitors | AID 492980 | influenza NS1 function cell assay, 15-point titration | shares compounds with NS1 inh | activity change, negative = inhibition, % at 32.9 µM | 1,400 tested, under 10 active
Flu PR8 replic: influenza NS1 inhibitors: inhibition of influenza A/PR/8/34 replication. shares compounds with NS1 inh. MDCK infected influenza A/PR/8/34, virus titer TCID50; active compounds read low. virus titer (log TCID50), log10 TCID50 at 5 µM. hit rate 30% among 95. AID 504647; call rule not given here
Large screens that a line does not name were inactive (follow-up assays come after a bar, where shown). Unless noted, the call rests on the fitted dose curve.

O=C(c1cc(NC(=O)C23CC4CC(CC(C4)C2)C3)cc(NC(=O)C23CC4CC(CC(C4)C2)C3)c1)N1CCCCC1	NS1 inh 11µM | NS1 inh valid inactive
O=C(COC(=O)c1ccc(-n2cnnn2)cc1)Nc1cc(Cl)ccc1F	none (no result: NS1 inh)
CC1CCCCC1NC(=O)CCS(=O)(=O)c1ccc(Cl)cc1 (configuration not stated)	none (no result: NS1 inh)
CN1CCN(C(=O)c2cnn3c(C(F)(F)F)cc(-c4cccs4)nc23)CC1	none
COc1ccc(C(C)=O)cc1COC(=O)CCNS(=O)(=O)c1ccc(C)c(C)c1	none (no result: NS1 inh)
O=C(c1cccc(F)c1)N1CCN(C(=O)C(c2ccccc2)c2ccccc2)CC1	none
Cc1ccc(NC(=O)NCCCl)cc1S(=O)(=O)N1CCOCC1	none
O=C(c1cnn2c(C(F)(F)F)cc(-c3cccs3)nc12)N1CCN(C(c2ccccc2)c2ccccc2)CC1	NS1 inh 16µM | NS1 inh valid inactive
CC1(C)C(=O)OC(c2cccn2-c2ccc([N+](=O)[O-])cc2)C(C)(C)C1=O (configuration not stated)	none
CCOc1ccc(/C=N/NC(=O)Cc2csc(Nc3cccc(C(F)(F)F)c3)n2)cc1	NS1 inh 10µM | NS1 inh valid inactive
COc1ccc(C(C(=O)NC(C)(C)C)n2c(=O)c(-c3cc4ccccc4[nH]3)nc3ccccc32)cc1 (configuration not stated)	none (no result: SARS PLP yeast, NS1 inh)
O=C(CSc1ncccc1C(=O)O)Nc1ccc2c(c1)OCCO2	none
Cc1ccc(N2CC(C(=O)N/N=C/c3c(F)cccc3Cl)CC2=O)cc1 (configuration not stated)	none
O=C(NNC(=O)C1[C@H]2CCCC[C@@H]12)Nc1cccc2ccccc12 (some centres not stated)	none
CC(=O)Nc1ccc(Nc2ncnc3ccccc23)cc1	NS1 inh inconclusive (no result: AMA1 RON2 block) | NS1 inh valid inactive | Flu PR8 replic inactive
O=C(COc1ccc(C(=S)N2CCCC2)cc1)Nc1ccccc1C(F)(F)F	none
Cc1nc(NC(=O)c2ccccc2)sc1-c1csc(Nc2ccc(Cl)cc2)n1	NS1 inh 5.01µM (no result: AMA1 RON2 block) | NS1 inh valid inactive
CCCCc1cc(=O)oc2cc(C)cc(OCC(=O)N[C@@H](CSCc3ccccc3)C(=O)O)c12	none
Cc1ccc(/C=N/NC(=O)Cc2cccn2C)s1	NS1 inh 2.82µM | NS1 inh valid inactive
Cc1n[nH]c(C)c1CCc1nc2c3ccccc3nc(SCC(N)=O)n2n1	NS1 inh 3.16µM | NS1 inh valid inactive
O=C(Oc1c(CN2CCOCC2)cc(Cl)c2cccnc12)c1ccccc1	SARS PLP yeast inconclusive (no result: NS1 inh)
O=C(NC(=S)Nc1ccc2nc[nH]c2c1)c1ccccc1	none
COc1ccc(Oc2nc(C)cc(C)c2C#N)cc1	NS1 inh inconclusive | NS1 inh valid inactive
CN(Cc1cccc(F)c1)C(=O)c1cccc(S(=O)(=O)N2CCN(Cc3ccccc3)CC2)c1	none
COc1ccccc1C/C(N)=N/OC(=O)COc1ccc(C)cc1	NS1 inh inconclusive | NS1 inh valid inconclusive
C[C@@H](C(=O)Nc1ccc2ccccc2c1)[C@H]1C[C@]1(C)[C@H](NC(=O)c1cccnc1)c1ccccc1	NS1 inh 14µM | NS1 inh valid inactive | Flu PR8 replic inactive
O=C(C[n+]1cc2ccccc2c2ccccc21)c1ccccc1	NS1 inh inconclusive | NS1 inh valid inactive
C[C@]12C=CC(=O)C=C1CCC1C2=CC[C@]2(C)[C@@H](C(=O)CN3CCN(c4cc(N5CCCC5)nc(N5CCCC5)n4)CC3)CC[C@@H]12 (some centres not stated)	NS1 inh 35.5µM (no result: SARS PLP yeast, AMA1 RON2 block) | NS1 inh valid inconclusive
Cc1ccc(NNC(=O)c2ccno2)c(C)c1	none
COc1ccc(/C=C(\NC(=O)c2ccc(OC)cc2)C(=O)Nc2ccc(C(=O)O)cc2)cc1	none
CCCC(C)NC(=O)c1ccc2[nH]c3c(c2c1)CC(C)CC3 (configuration not stated)	NS1 inh 11µM | NS1 inh valid inactive
CS(=O)(=O)Nc1ccc2c(c1)[C@@H]1C[C@@H](CC(=O)NCc3cccnc3)O[C@H](CO)[C@@H]1O2	none (no result: SARS PLP yeast, NS1 inh)
COc1cccc(C(=O)N2CCN=C2SCc2cccnc2)c1OC	NS1 inh 1.58µM | NS1 inh valid inactive
N#Cc1c(Cl)nc(SCc2ccccc2)nc1-c1ccccc1	NS1 inh inconclusive (no result: AMA1 RON2 block) | NS1 inh valid inactive
COc1ccc(S(=O)(=O)n2nc(OC(=O)c3c(-c4ccccc4Cl)noc3C)cc2N)cc1	NS1 inh 10µM | NS1 inh valid inactive
Cc1ccccc1NC(=O)CSc1nc(=O)n(CCN2CCOCC2)c2c1CCCC2	none (no result: NS1 inh)
COc1ccc(C(=O)N2CCN=C2SCc2cccnc2)c(OC)c1	none
CCSc1nnc(NC(=O)c2c(-c3ccccc3Cl)noc2C)s1	NS1 inh inconclusive
COc1ccc(OCCSc2ncc(CO)n2C)cc1	none
COc1cc2cc(CCOC(=O)c3ccc(C(F)(F)F)cc3)oc(=O)c2cc1OC	none (no result: NS1 inh)
COC(=O)c1ccc2[nH]c3c(c2c1)CC(C)CC3 (configuration not stated)	none
CCCC(=O)Nc1ccc(Cl)c(NC(=S)NC(=O)c2cc3ccccc3o2)c1	NS1 inh inconclusive | NS1 inh valid inactive
CCC(C)C(NC(=O)c1ccccc1NC(=O)c1ccco1)C(=O)NC1CCCCC1 (configuration not stated)	NS1 inh 4.47µM | NS1 inh valid inactive
CCc1ccc(NC(=O)C(C)OC(=O)c2ccc(NS(=O)(=O)c3ccc(C)c([N+](=O)[O-])c3)cc2)cc1 (configuration not stated)	none
C(=N\n1cnnc1SCc1ccccc1)/c1ccco1	NS1 inh 1.12µM | NS1 inh valid inactive
CC(N=C1NS(=O)(=O)c2ccccc21)C(=O)NCc1ccc(F)cc1 (configuration not stated)	none (no result: NS1 inh)
N#CCC(=O)Nc1sc2c(c1C(N)=O)CCCC2	NS1 inh 8.9µM | NS1 inh valid inactive
COc1ccc(C(=O)NCCS(=O)(=O)NC(C)c2ccccc2)cc1 (configuration not stated)	none (no result: NS1 inh)
CCOc1ccc(/C(O)=C2/C(=O)C(=O)N(c3ncccn3)C2c2ccccc2)cc1 (configuration not stated)	NS1 inh 2µM | NS1 inh valid inactive
CC1C/C(=N\NC(=S)NCc2ccccc2)CC(C)(C)C1 (configuration not stated)	NS1 inh inconclusive | NS1 inh valid inconclusive
Cc1ccc(C)c(S(=O)(=O)N2CCN(C(=O)CCCc3c[nH]c4ccccc34)CC2)c1	none (no result: SARS PLP yeast, NS1 inh)
CC(C)C[C@H](NC(=O)c1nc[nH]c1C(=O)NCc1ccc(CNC(=O)OC(C)(C)C)cc1)C(=O)OC(C)(C)C	NS1 inh 8.91µM | NS1 inh valid inactive
